This is an account of results in the supplement of paper PMC4723716.

Whole data set: some 3,600 compounds, median “viability index relative to DMSO control” near 0.81, cut for the lowest 2% near 0.13. Only a selection was taken, and the lowest values are over-represented in it overall.
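Note: Saponin-lysis sexual stage assay in serum-free medium: MitoTracker Red CMXRos staining plus saponin, high-content imaging, particle count per well divided by plate mean of DMSO wells.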

The assay relates to Plasmodium falciparum NF54 stage V gametocytes. Description: viability index relative to DMSO control (fraction); higher = less gametocyte killing. To be noted: 1.25 µM, incubation time: 72 h.
On to `CC(=O)N(C1=C(N2CCCCC2)C(=O)c2ccccc2C1=O)c1cccc(Cl)c1`, for which the viability index came to 0.144.

On to `O=C(c1cc2n(n1)C(C(F)(F)F)CC(c1ccc3c(c1)OCO3)N2)N1CCN(C(c2ccccc2)c2ccccc2)CC1` (stereo not given), for which the viability index came out at 0.682.

The compound `Cc1c(Cl)cccc1NCC(=O)NN=C1CCCC1` had a viability index of 0.779.

Take `O=[N+]([O-])c1ccc(S(=O)(=O)N2CCN(C(=S)NCc3ccccc3)CC2)cc1`: the viability index stood at 0.163.

As to `Cc1nc2c(C)cccc2c(O)c1CC=C(Cl)Cl`, the viability index was found to be 0.759.

As to `COc1ccc(C2CC(=O)C3=C(C2)NC(=O)CC3c2ccc([N+](=O)[O-])cc2)cc1OC` (stereo not given), the viability index worked out at 0.406.

Regarding `O=C(Nc1ccc(-c2nc3cc(NC(=O)c4cccs4)ccc3[nH]2)cc1)c1cccs1`, the viability index came out at 1.05.

As to `CCN1CCN(c2cc(C)c3cc(NC(=O)c4cncc(Br)c4)ccc3n2)CC1`, the viability index turned out to be 0.801.

In turn, `CCC(CC)=NNC(=O)C(=O)NC1CCCCC1` displayed a viability index of 1.13.

`O=C1C(Sc2nc[nH]n2)=CC(=NS(=O)(=O)c2cccs2)c2ccccc21` had a viability index of 0.707.

`CC12C(=O)N(c3cccc(C(=O)O)c3)C(=O)C1C1c3ccccc3C2c2ccccc21` (stereo not given) displayed a viability index of 1.15.

`O=[N+]([O-])c1ccc2nc(Nc3ccc(Cl)c(Cl)c3)c(Nc3ccc(Cl)c(Cl)c3)nc2c1` had a viability index of 0.0962.

Compound `Cn1c(=O)c(Cl)c2c3c(c(Cl)ccc31)C(=O)c1ccccc1-2` came in with a viability index of 0.0761.

In turn, `N#CC(=Cc1ccc(Sc2ccccc2)o1)c1nc2ccccc2[nH]1` showed a viability index of 0.776.

As for `Cc1ccnc(Nc2nc(-c3c(C)nc4sccn34)cs2)c1`, the viability index was 0.822.

For `N=c1c2c(n(Cc3ccccc3)c3c1CCC3)CCC2`, the viability index amounted to 0.87.

On to `Cc1n(C)c2ccccc2[n+]1CC(=O)c1ccccc1`, for which the viability index is 0.785.

`O=C(CSc1nc2ccccc2c(=O)n1CCCN1CCOCC1)Nc1cccc(S(=O)(=O)N2CCCCCC2)c1` came in with a viability index of 0.969.

Consider `CC(C)NCC(O)Cn1c2ccc(Cl)cc2c2cc(Cl)ccc21` (stereo not given), for which the viability index came out at 0.419.

Consider `O=[N+]([O-])c1ccc2nc(Nc3ccccc3)c(Nc3ccccc3)nc2c1`, for which the viability index worked out at 0.481.

Turning to `COc1cccc(OC)c1C(=O)Oc1cccc2ccc(C)nc12`, the viability index was determined as 0.706.

Turning to `CCCCNC(=O)c1nn(-c2ccc(OC)cc2)c(=O)c2ccccc12`, the viability index amounted to 0.946.

`CCCc1ccc(C(=O)NC(=O)c2ccccc2O)cc1` had a viability index of 1.05.

As for `CCN(CC)CCNc1ccc(Nc2ccnc3cc4ccccc4cc23)cc1`, the viability index stood at 0.423.

In turn, `CCOC(=O)C1=C(C)N(CCNc2ncc(C(F)(F)F)cc2Cl)C(=O)CC1` displayed a viability index of 1.04.

`O=C(NCc1ccccc1)C(c1ccc(F)cc1)N(Cc1ccco1)C(=O)c1cnccn1` (stereo not given): the viability index was 0.72.

In the case of `CN1C(=O)N(C)C2(c3ccccc3)NN3C(=NC12c1ccccc1)SC1=C3C(=O)c2ccccc2C1=O` (stereo not given), the viability index turned out to be 0.0309.

Compound `COc1cc(Nc2cncc(-c3ccncc3)n2)cc(OC)c1OC` yielded a viability index of 0.524.

Compound `CN(C)CCNc1cc(-c2ccc3ccccc3c2)nc2ccccc12` had a viability index of 0.0331.

With `O=C(CN(CCN1CCOCC1)S(=O)(=O)c1ccccn1)N1CCN(C(c2ccccc2)c2ccccc2)CC1`, the viability index turned out to be 0.637.

In turn, `CCN1C(=Cc2sc3ccccc3[n+]2C)C=Cc2ccc(C)cc21` had a viability index of 0.51.

Compound `Cc1nc2ncccn2c1-c1csc(Nc2ccccn2)n1` yielded a viability index of 1.06.

In the case of `O=C(c1ccccc1)N1CCc2nc(Cc3ccc(F)cc3Cl)sc2C1`, the viability index is 0.708.

`OC(COc1ccc(OCC(O)CN2CCN(C3c4ccccc4-c4ccccc43)CC2)cc1)CN1CCN(C2c3ccccc3-c3ccccc32)CC1` (stereo not given): the viability index was 0.754.

Compound `O=C(Nc1ccc(-c2nc3cc(NC(=O)C(c4ccccc4)c4ccccc4)ccc3[nH]2)cc1)C(c1ccccc1)c1ccccc1` displayed a viability index of 0.908.

Take `Cc1ccnc(Nc2nc(-c3ccccn3)cs2)c1`: the viability index came out at 0.0192.

`CCN(C(C)=O)C1=C(N2CCOCC2)C(=O)c2ccccc2C1=O` registered a viability index of 0.538.

In turn, `CCC(C)NCC(O)(c1ccc(Cl)cc1)c1ccc(Cl)cc1` (stereo not given) returned a viability index of 0.699.

`CC(=O)N(C1=C(N2CCOCC2)C(=O)c2ccccc2C1=O)c1cc(C)cc(C)c1` registered a viability index of 0.0695.

On to `CCOC(=O)C1CCCN(C(=O)c2c(C)oc3c2C(=O)c2ccccc2C3=O)C1` (stereo not given), for which the viability index was 0.726.

`CC1(C)C2CCC(C2)C1(C)NC(=S)NN=Cc1ccccn1` (stereo not given) gave a viability index of 0.0373.

For the compound `O=C1CC(c2cccc([N+](=O)[O-])c2)c2cc3c(cc2N1)OCO3` (stereo not given), the viability index is 0.839.

`O=C(Nc1cc(Cl)cc(Cl)c1)Nc1cccc(C(F)(F)F)c1`: the viability index was 1.06.

Regarding `CCCCCOC(=O)C1=C(C)NC2=C(C(=O)CC(C)(C)C2)C1c1ccncc1` (stereo not given), the viability index came to 0.891.

Compound `O=C(Nc1ccc2oc(-c3ccccc3F)nc2c1)c1ccc([N+](=O)[O-])o1` displayed a viability index of 0.128.

In the case of `COc1ccc(NC(=O)C2c3ccccc3C(=O)N(CC(C)C)C2c2cccs2)cc1OC` (stereo not given), the viability index worked out at 0.0723.

For `O=C(Nc1ccc(Oc2ccc(OC(F)(F)F)cc2)cc1)C1CC1`, the viability index was found to be 0.693.

The compound `COc1ccc(-c2cc(C3CCN(c4nc(N)c5cc(OC)c(OC)cc5n4)CC3)n[nH]2)cc1OC` showed a viability index of 1.17.

Take `Cc1c2ccccc2cc(Cc2ccccc2)[n+]1C`: the viability index worked out at 0.76.

For the compound `COc1ccc(NC(=O)c2cnn(-c3ccccc3)c2NC(=O)c2ccco2)cc1`, the viability index stood at 0.846.

As for `Brc1ccc2[nH]c3nc4ccccc4nc3c2c1`, the viability index was 0.699.

With `COc1cncc(-c2cncc(-c3ccc(Oc4ccccc4)cc3)n2)c1`, the viability index was 0.899.

In the case of `C=CCSc1nnc2c(n1)[nH]c1ccc(OCC)cc12`, the viability index is 0.656.

On to `O=C1C(Nc2ccc(O)cc2)=CC(=NS(=O)(=O)c2cccs2)c2ccccc21`, for which the viability index was 0.306.

The compound `CC(C)c1nc(N2CCN(C(=S)NCc3ccccc3)CC2)c(C#N)c2c1COC(C)(C)C2` gave a viability index of 0.0888.
